We go through 36 compounds from PubChem BioAssay.

The assay is described as follows: compound effects on lung adenocarcinoma cell viability – A549, calcein-AM fluorescence, 48 h, basal, profiling panel (AID 1162). Note: test concentration not given here. The note with it: higher = more signal.
For the compound `[N-]=[N+]=NCc1ccccc1C[C@@]1(C(=O)N2CCCCC2)N=C(c2ccc(OCCCO)cc2)O[C@@H]1c1ccccc1`, the z-score was -1.26.
In the case of `O=C1O[C@@H](c2ccccc2)[C@@H](c2ccccc2)N2[C@@H](c3ccc(OCCO)cc3)[C@]3(C(=O)Nc4ccccc43)[C@@H](C(=O)O)[C@H]12` it was -0.644; in that of `CC(CO)N1C(=O)[C@@H]2[C@H]3C(=O)OCC=C[C@H]3OC23C=CCN(C(C)(C)C)C(=O)[C@@H]13` (stereo partly specified), -0.0702; in that of `CN1C(=O)C2C=CC(C(O)c3cccc4ccccc34)N(N3CCCCC3)C2C1=O` (stereo unspecified), -0.866.
Take `CN(C)C(=O)[C@]1(CCS(=O)(=O)c2ccccc2)N=C(c2ccc(OCCCO)cc2)O[C@@H]1c1ccccc1N=[N+]=[N-]`: the z-score is 1.12.
Regarding `COC(=O)[C@@]1(Cc2ccc(F)cc2)[C@H]2c3cc(C(=O)N4CCCC4)n(CCc4ccc(O)c(O)c4)c3C[C@H]2CN1C(=O)c1ccccc1`, the z-score is 0.863.
In the case of `CN(C)CCCNC(=O)[C@@]1(c2ccc([N+](=O)[O-])cc2)CC(=O)N(CC23CC4CC(CC(C4)C2)C3)[C@@H]1c1ccc(CO)cc1I` it was -4.27.
Regarding `Cc1cc(C)c(C(O)C2C=CC3C(=O)NC(=O)C3N2Nc2ccc(Cl)cc2Cl)c(C)c1` (stereo unspecified), the z-score was -2.15.
As for `COCCOC(=O)N1C(=O)[C@@]2(c3cc(C#CC4=CCCCC4)ccc31)[C@H](c1ccc(OCCO)cc1)N1[C@H](c3ccccc3)[C@H](c3ccccc3)OC(=O)[C@H]1[C@@H]2C(=O)N1CCN(c2ncccn2)CC1`, the z-score is -0.471.
On to `C=CCC(OC(C)=O)[C@@H]1[C@@H](N(Cc2ccc(-c3ccccc3)cc2)C(=O)Cc2ccc(F)cc2)c2cc(OCCCO)ccc2N1C(=O)Cc1ccc(OC)cc1` (stereo partly specified), for which the z-score is 0.178.
As for `COC(=O)[C@@]1(Cc2ccc(OC)cc2)[C@H]2c3cc(C(=O)N(C)C)n(C[C@H](O)CO)c3C[C@H]2CN1C(=O)c1ccccc1`, the z-score was -0.93.
Consider `Cn1cccc1C(O)C1C=CC2C(=O)NC(=O)C2N1Nc1ccc(Cl)cc1Cl` (stereo unspecified), for which the z-score is -0.924.
Regarding `COc1ccc([Si](C)(C)[C@@H]2[C@@H](CC(=O)N(CCO)Cc3ccccc3)O[C@]3(C(=O)N(Cc4cccc(N5C(=O)c6cccc7cccc5c67)c4)c4ccccc43)[C@H]2C)cc1`, the z-score is -1.32.
With `Cc1ccc(S[C@]2(C(=O)NCC(F)(F)F)CC(=O)N(Cc3ccccc3C(F)(F)F)[C@@H]2c2ccc(CO)cc2I)cc1`, the z-score was 1.45.
Regarding `CCOc1cc(C(O)C2C=CC3C(=O)N(c4ccccc4)C(=O)C3N2Nc2ccc(C#N)cc2)ccc1O` (stereo unspecified), the z-score was -0.403.
Take `COCCOC(=O)N1C(=O)[C@@]2(c3ccccc31)[C@H](C(=O)N1CCN(c3ncccn3)CC1)[C@H]1C(=O)O[C@H](c3ccccc3)[C@H](c3ccccc3)N1[C@@H]2c1ccc(O)cc1`: the z-score was -0.337.
Then `CCCC[C@@H]1C[C@H]1[C@@H](NC(=O)c1cccs1)c1ccc(C(F)(F)F)cc1`, with -1.36.
Turning to `COC(=O)c1ccc([C@H](NC(=O)c2ccco2)[C@]2(C)C[C@H]2C2CCCCC2)cc1`, the z-score was -1.13.
As to `O[C@@H](Cc1ccccc1)[C@@H](/C=C/C1CC1)N(CC#Cc1ccccc1)Cc1cccc(Cl)c1`, the z-score is 0.136.
As to `N#Cc1ccc(C(O)C2C=CC3C(=O)N(c4ccccc4)C(=O)C3N2Nc2ccccc2)cc1` (stereo unspecified), the z-score is -0.26.
In the case of `CC(C)N1C(=O)c2ccccc2[C@@H](C(=O)NC2CC2)[C@@H]1c1ccc(CO)cc1`, the z-score was 0.798.
As for `COC(=O)c1nc2oc1CC[C@@H](CO)NC(=O)N(C)Cc1cnnn1C[C@H](Cc1ccccc1)NC2=O`, the z-score is 0.0656.
For the compound `C=CCNC(=O)[C@@H]1[C@H]2C(=O)O[C@H](c3ccccc3)[C@H](c3ccccc3)N2[C@H](c2ccc(O)cc2)[C@@]12C(=O)N(C(=O)OCCOC)c1ccc(C#CC3(O)CCCCCC3)cc12`, the z-score is 0.0287.
Take `O=C1C=C(c2ccccc2)C(=O)c2ccc([C@H]3Oc4ccccc4S(=O)(=O)N4CCC[C@@H]34)cc21`: the z-score is -0.309.
Then `C=C(COC)/C(=C/C[C@H](OC(C)=O)c1ccc(OCCO)cc1)c1cc(C(=O)OC)ccc1OC`, with 1.82.
As to `CC(C)[Si](C#C[Si](C(C)C)(C(C)C)C(C)C)(O[C@H](C)c1cn([C@H](CO)Cc2ccccc2)nn1)C(C)C`, the z-score was 1.11.
Take `CC1CC/C=C\[C@H]2OC34C=CCN(C(C)C)C(=O)[C@H]3N(CCCCCCO)C(=O)[C@@H]4C2C(=O)O1` (stereo partly specified): the z-score is -0.868.
For the compound `CC1CC/C=C\[C@H]2OC34C=CCN(c5ccc(Cl)cc5)C(=O)[C@H]3N(CCCCCO)C(=O)[C@]4(C)C2C(=O)O1` (stereo partly specified), the z-score was -0.0287.
In the case of `COCCCNC(=O)[C@@]1(Sc2ccc(C)cc2)CC(=O)N(C2CCCCC2)[C@@H]1c1ccc(CO)cc1` it was -0.162; in that of `[N-]=[N+]=Nc1ccccc1[C@H]1OC(c2ccc(OCCCO)cc2)=N[C@@]1(Cc1ccccc1)C(=O)N1CCCCC1`, -0.127.
Regarding `CC(C)OC(=O)C=C1C[C@@H](c2ccc(C(F)(F)F)cc2)O[C@@H](c2ccc(C(F)(F)F)cc2)O1`, the z-score was 0.944.
Consider `[N-]=[N+]=Nc1ccccc1[C@@H]1OC(c2ccc(OCCCO)cc2)=N[C@]1(Cc1ccccc1)C(=O)NCC(O)CO` (stereo partly specified), for which the z-score was -0.828.
As to `[N-]=[N+]=Nc1ccccc1C[C@]1(C(N)=O)N=C(c2ccc(OCCCO)cc2)O[C@H]1c1ccccc1N=[N+]=[N-]`, the z-score is -1.47.
As for `C[C@@H]1NC(=O)[C@@]23C(=O)N[C@@H](Cc4ccccc4)C2[C@H](C)[C@@]2(C)O[C@H]2C3/C=C/C/C=C\CNC(=O)[C@@H]2CCCN2C1=O` (stereo partly specified), the z-score was -0.143.
Take `COCCCNC(=O)[C@]1(CCS(=O)(=O)c2ccccc2)N=C(c2ccc(OCCCO)cc2)O[C@@H]1c1ccccc1N=[N+]=[N-]`: the z-score was 0.76.
Regarding `O=C1OCCC/C=C\[C@H]2OC34C=CCN(CCN5CCOCC5)C(=O)[C@H]3N(CCCCCCO)C(=O)[C@@H]4C12` (stereo partly specified), the z-score is 0.26.
